Only some compounds are listed: those with a hit (about 6.6% of all), similar ones and a draw of the others.
TGFb SMAD3 inh: qHTS for Inhibitors of TGF-b | actives 1.2% (n = 410,000) | Potency, µM (titrated, usually from 46.1 µM), for inactives: at the top dose activity, negative = inhibition, actives largely listed as inhibitors | AID 588855, 2011 | HepG2 CAGA-GFP TGF-b/SMAD3 reporter, GFP fluorescence, 18 h; TGF-beta stimulated, 500 pg/mL final; note: % is set by controls: 0 for no effect and ±100 for the full control effect; nearly all actives have a fitted effect of over 65% in size
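First, reporter cells (HEPG2 CAGA-GFP) rested 2 h at 37 degrees C. Next, compounds were pinned in and TGF-beta added to 500 pg/mL final. After 18 h, GFP was imaged per cell and summed per well.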
HT1080-NT tox: qHTS for induction of synthetic lethality in tumor cells producing 2HG: qHTS for the HT-1080-NT fibrosarcoma cell line | HT-1080-NT fibrosarcoma viability, CellTiter-Glo ATP luminescence, 48 h | Potency, µM (top dose mostly 46.1 µM), for the others: at the top dose activity, negative = less viability, usual class: cytotoxic | actives 1.6% (n = 360,000) | AID 686970, 2013;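 note: NT is the 2HG producing partner of a matched IDH1 knockdown line; 0% = DMSO-treated cells and -100% = media-only wells without cells; nearly all actives have a fitted effect of over 55% in size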
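A 48-hour cytotoxicity screen used HT-1080-NT cells plated 2 hours before compound delivery. ATP-based CellTiter-Glo luminescence measured viability, normalized to DMSO and no-cell controls.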
HT1080 IDH1KD tx: qHTS for induction of synthetic lethality in tumor cells producing 2HG: qHTS for the HT-1080-IDH1KD cell line; Potency, µM (series often up to 46.1 µM), without a hit: top-dose activity, negative = toxicity, most hits filed as cytotoxic; actives 2% (n = 360,000); AID 686971, 2013; HT-1080 IDH1 knockdown viability, ATP luminescence, 48 h;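 note: 0% = DMSO wells and -100% = cell-free medium wells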
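In this qHTS, HT-1080 cells depleted of IDH1 are exposed for 48 h at 37 °C to compound titrations. Toxicity is scored from CellTiter-Glo luminescence, with DMSO as full viability and medium alone as none.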
KB-V1 MDR tox: qHTS assay for MDR1-selective chemotherapeutics: Primary screen using the drug-selected MDR subline cells KB-V1 | KB-V1 MDR cells viability, CellTiter-Glo, 72 h | actives 3.4% (n = 400,000) | Potency, µM (highest dose often 46.1 µM), hits mostly cytotoxic | AID 1347076, 2019; note: % is set by controls: 0 for no effect and ±100 for the full control effect; nearly all actives have a fitted effect of over 60% in size
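Cytotoxicity via CellTiter-Glo luminescence after 72 h compound exposure at 37 degrees C. Cells: drug-selected KB-V1 line, DMEM phenol-red free plus 10% FBS. Compounds tested at multiple concentrations; normalized data fitted to concentration-effect curves.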
KB-3-1 cytotox: qHTS assay for MDR1-selective chemotherapeutics: Primary screen using the parental adenocarcinoma cell KB-3-1; Potency, µM (titrated, usually from 46.1 µM), usual class: cytotoxic; actives 1.4% (n = 400,000); KB-3-1 viability, CellTiter-Glo ATP luminescence, 72 h; AID 1347075, 2019; note: % is set by controls: 0 for no effect and ±100 for the full control effect; nearly all actives have a fitted effect of over 60% in size
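Here the drug-naive KB-3-1 line serves as comparator for MDR sub-line selectivity; cells received compound titrations, 72 h at 37 °C, then CellTiter-Glo readout.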
HepG2 tox-1: qHTS for Inhibitors of TGF-b: Cytotox Counterscreen; actives 0.76% (n = 410,000); AID 588856, 2011; Potency, µM (highest dose often 46.1 µM), for the others: at the highest dose activity change, negative = cytotoxicity, most hits filed as cytotoxic; HepG2 CAGA-GFP viability, ATP luminescence, 18 h
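CellTiter-Glo luminescence gave cytotoxicity after 18 hours at 37 degrees C. The cells were HepG2 CAGA-GFP in 1% FBS DMEM, stimulated with 500 pg/mL TGF-beta after compound addition. %Activity was normalised to no-cell wells (complete cell-killing) and DMSO (no toxicity), and curves were fitted and classified.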
TGFb confirm: qHTS for Inhibitors of TGF-b: Confirmation of Cherry Picks; shares compounds with TGFb SMAD3 inh; HepG2 CAGA-GFP TGF-b reporter, GFP fluorescence, 18 h; cells stimulated with TGF-beta, 500 pg/mL; Potency, µM (top dose mostly 46.1 µM), inactives show at the top dose activity, negative = inhibition, usual class: inhibitors; actives 63% (n = 1,600); note: % is set by controls: 0 for no effect and ±100 for the full control effect; nearly all actives have a fitted effect of over 65% in size
HepG2 tox-2: qHTS for Inhibitors of TGF-b: Cytotox Counterscreen for Cherry Picks. shares compounds with TGFb SMAD3 inh. HepG2 CAGA-GFP viability, ATP luminescence, 18 h; cells stimulated with TGF-beta, 500 pg/mL. Potency, µM (doses to about 46.1 µM), inactives show top-dose activity, negative = cytotoxicity, usual class: inhibitors. actives 27% (n = 1,600). AID 720535, 2013; note: % is set by controls: 0 for no effect and ±100 for the full control effect; nearly all actives have a fitted effect of over 70% in size
CCL64 TGFb inh: qHTS for Inhibitors of TGF-b: CCL64 Cells Orthogonal Assay for Cherry Picks; shares compounds with TGFb SMAD3 inh; CCL64 CAGA-GFP reporter, TGF-b stimulated, GFP fluorescence, 18 h; Potency, µM (top dose mostly 46.1 µM), inactives show top-dose activity, negative = inhibition, most hits filed as inhibitors; actives 41% (n = 1,600); AID 720536, 2013; note: nearly all actives have a fitted effect of over 65% in size
COP TGFb inh: qHTS for Inhibitors of TGF-b: Hit Validation in HepG2 Cells using COP promoter. HepG2 COP-GFP TGF-b reporter, GFP fluorescence, 18 h; cells stimulated by added recombinant TGF-beta. actives 3% (n = 1,600). Potency, µM (highest dose often 46.1 µM), inactives show top-dose activity, negative = inhibition, hits mostly inhibitors. shares compounds with TGFb SMAD3 inh; note: nearly all actives have a fitted effect of over 70% in size
The depositor's hits bear a star; i = inactive; ? = inconclusive; / = no result shown. Calls come from the whole dose curve; as a rule, active = well fitted curve in the direction sought with a large enough effect; inconclusive = small, poorly fitted or top-dose-only effect, or another doubt; inactive = no such curve, though single readings can be large; an effect the other way counts as inactive or inconclusive. Potency is the fitted concentration of half-maximal effect.

SMILES	TGFb SMAD3 inh	HT1080-NT tox	HT1080 IDH1KD tx	KB-V1 MDR tox	KB-3-1 cytotox	HepG2 tox-1	TGFb confirm	HepG2 tox-2	CCL64 TGFb inh	COP TGFb inh
Cc1cccc(NC(=O)C(c2ccccc2)N2Cc3ccccc3C2=O)c1C (stereo not drawn)	0%	/	/	/	/	3%	/	/	/	/
O=C(c1cc(S(=O)(=O)Nc2ccccc2F)c(Cl)cc1Cl)N1CCN(CCO)CC1	?	-3%	-1%	i	i	-12%	-2%	-1%	?	-2%
Cn1nc(C(=O)OCc2ccc(F)cc2)c2ccccc2c1=O	11%	0%	7%	?	i	-13%	/	/	/	/
CCOC(=O)c1c(Nc2cc(C)cc(C)c2)nnc(-c2ccccc2)c1-c1ccccc1	-14%	/	/	i	i	-8%	/	/	/	/
CC(=O)c1cc(-c2ccc(F)cc2)n(CC(=O)NCc2ccc(C)cc2)c1C	0%	/	/	i	i	-3%	/	/	/	/
Cc1ccc(C(=O)NC(=S)N2CCCC2)cc1	6%	-2%	9%	i	i	6%	/	/	/	/
Cc1c(C(=O)O)oc2c1-c1nn(Cc3ccccc3Cl)cc1CC2	/	/	/	/	/	-13%	/	/	/	/
O=C(c1ccc2c(c1)N(Cc1ccc(Cl)cc1)C(=O)c1ccccc1S2=O)N1CCC(Cc2ccccc2)CC1 (stereo not drawn)	?	/	/	?	?	-41%	/	/	/	/
O=C(CCNc1cccc(F)c1)c1cccc([N+](=O)[O-])c1	13µM*	?	?	i	i	10%	10µM*	?	?	3%
CCCCCc1c(C)nc(N2CCc3ccccc3C2)[nH]c1=O	-11%	12%	14%	i	i	2%	/	/	/	/
Cc1ccc(NC(=O)CN2CCC(Cc3ccccc3)CC2)cc1S(=O)(=O)N(C)C	16µM*	?	?	?	i	-17%	13µM*	?	?	84%
